# Reference: PubChem BioAssay AID651903 (Broad Institute, 2012)
# Hit rate of the full screen: of about 22,000 compounds, about 1,100 (5%) were called active. This is one part of a sample in which actives are shown more often than they occur. Cut-off read from the data, not from the text of the source: active = activity score above about 55%; inconclusive = no clear call, values can overlap the other calls; inactive = below that.
# Test: inhibitors of intracellular Trypanosoma cruzi, primary screen, cell-based, plate reader, single point, set 2 (AID 651903);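 note: parasites and compound incubated about four days before reading; 0% = median of neutral control wells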
# Conditions: intracellular Trypanosoma cruzi in host cells, at 5.01 µM, stronger effect = higher value
row,Structure (SMILES),activity score (inhibition)
1,C[C@H](CO)N1C[C@H](C)[C@H](CN(C)Cc2ccc(C(=O)Nc3ccccc3N)cc2)Oc2ccc(NS(C)(=O)=O)cc2C1=O,16% (inactive)
2,COc1ccc(S(=O)(=O)N(C)C[C@@H]2Oc3ccc(NC(=O)C4CC4)cc3CC(=O)N([C@@H](C)CO)C[C@@H]2C)cc1,-7.17% (inactive)
3,C[C@@H]1CN([C@H](C)CO)C(=O)Cc2cc(NC(=O)CCC(F)(F)F)ccc2O[C@@H]1CN(C)CC1CCCCC1,-9.63% (inactive)
4,C[C@@H]1CN([C@@H](C)CO)C(=O)Cc2cc(NC(=O)Nc3cccc4ccccc34)ccc2O[C@@H]1CN(C)CC1CCCCC1,59.9% (active)
5,CNC[C@H]1Oc2c(NC(=O)C3CC3)cccc2C(=O)N([C@@H](C)CO)C[C@@H]1C,-26.9% (inactive)
6,C[C@H](CO)N1C[C@H](C)[C@H](CN(C)Cc2ccc(Oc3ccccc3)cc2)Oc2c(NC(=O)CCCCCC(=O)Nc3ccccc3N)cccc2C1=O,65.5% (active)
7,COc1ccc(S(=O)(=O)N(C)C[C@H]2OCCCC[C@@H](C)Oc3ccc(NC(=O)c4ccncc4)cc3C(=O)N([C@H](C)CO)C[C@@H]2C)cc1,-7.48% (inactive)
8,C[C@@H]1CN([C@@H](C)CO)C(=O)c2cc(NS(=O)(=O)c3ccc(Cl)cc3)ccc2O[C@H]1CN(C)S(=O)(=O)c1cn(C)cn1,-11.5% (inactive)
9,C[C@H]1CN([C@@H](C)CO)C(=O)Cc2cc(N(C)C)ccc2O[C@@H]1CN(C)Cc1ccc(-c2ccccc2)cc1,68.2% (active)
10,C[C@@H]1CN([C@@H](C)CO)C(=O)c2cccc(N(C)C)c2O[C@@H]1CN(C)S(C)(=O)=O,-23.1% (inactive)
11,C[C@H]1CN([C@@H](C)CO)C(=O)Cc2cc(NS(=O)(=O)c3cccs3)ccc2O[C@@H]1CN(C)Cc1ccc(Oc2ccccc2)cc1,42.4% (inactive)
12,COc1ccc(S(=O)(=O)Nc2cccc3c2O[C@@H](CN(C)S(=O)(=O)c2ccc(F)cc2)[C@H](C)CN([C@H](C)CO)C3=O)cc1,-4.59% (inactive)
13,C[C@@H]1CN([C@@H](C)CO)C(=O)c2cccc(NS(=O)(=O)c3ccc(F)cc3)c2O[C@@H]1CN(C)Cc1ccc(C(=O)O)cc1,-4.66% (inactive)
14,C[C@@H]1CN([C@H](C)CO)C(=O)Cc2cc(N(C)C)ccc2O[C@@H]1CN(C)Cc1ccccc1,-5.53% (inactive)
15,Cc1noc(C)c1S(=O)(=O)Nc1ccc2c(c1)C(=O)N([C@@H](C)CO)C[C@H](C)[C@H](CN(C)Cc1ccc(C(=O)Nc3ccccc3N)cc1)O2,74% (active)
16,COc1ccc(S(=O)(=O)Nc2ccc3c(c2)CC(=O)N([C@@H](C)CO)C[C@@H](C)[C@@H](CN(C)Cc2ccc(C(=O)Nc4ccccc4N)cc2)O3)cc1,54% (inactive)
